± gives the standard deviation.
Legend:
[1] = system: MILI (PIWIL2) piRISC loaded with L1MC piRNA (26 nt); assay: pre-steady-state target cleavage rate (min^-1); guide: L1MC piRNA 5'p-UAACUAAAUACUAUGCAAGCUGUAGG; higher = faster piRNA-guided slicing of the target;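 also: 1 nM active piRISC with 0.1 nM target library at 33 °C single turnover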
Summary of the method: (§1)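 Three pooled Cleave-'n-Seq trials supplied the data, with k3 capped at 0.0001 min^-1. In each, […] transcribed, DNA-blocked target RNA library and 1 nM active affinity-purified piRISC with one synthetic guide reacted in HEPES–potassium acetate buffer at 33 °C for 0–8 or 0–960 min, with or without 500 nM GTSF1 partner protein. Uncleaved targets were sequenced and normalised to depth and to weakly complementary targets. A burst-and-steady-state fit provided the pre-steady-state cleavage rate.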

[2] = system: EfPiwi piRISC loaded with L1MC piRNA (26 nt); assay: pre-steady-state target cleavage rate (min^-1); auxiliary factor: 500 nM Ephydatia muelleri Gtsf1; guide: L1MC piRNA 5'p-UAACUAAAUACUAUGCAAGCUGUAGG; MIWI and MILI are mouse PIWI proteins and EfPiwi is from a freshwater sponge; tags in brackets are library labels; higher = faster piRNA-guided slicing of the target
Summary of the method: as §1

[3] = auxiliary factor: 500 nM mouse GTSF1
[4] = auxiliary factor: none (no GTSF1)

Sequence | pre-steady-state target cleavage rate [1, 3] | pre-steady-state target cleavage rate [1, 4] | pre-steady-state target cleavage rate [2]
UCCUGCAACAGCUUGCAUAGUAUUUAGUAA | 0.333 ± 0.031 | 0.00819 ± 0.0029 | 0.00572 ± 0.0023
UCCUGGAUGAGCUUUGCAUAGUAUUUAGUUA | 0.181 ± 0.013 | 0.0103 ± 0.0021 | 0.0107 ± 0.0037
UCCUCCUACAGCUUGCUUAGUAUUUAGUUA | 0.275 ± 0.015 | 0.00811 ± 0.0021 | 0.0424 ± 0.012
UCCUGGUACAGCUGUGCAUAGUAUUUAGUUA | 0.238 ± 0.019 | 0.0118 ± 0.0046 | 0.00903 ± 0.0034
UCCUGGUACAGCUUGCCUAGUAUUUAGUUA | 0.213 ± 0.019 | 0.00843 ± 0.0026 | 0.00475 ± 0.0026
UCCUGGAUCAGCAUGCAUAGUAUAUAGUUA | 0.297 ± 0.018 | 0.00579 ± 0.0027 | 0.00329 ± 0.0028
UCCUCCUACUGCUUGCAUAGUAAUUAGUUA | 0.2 ± 0.014 | 0.00554 ± 0.0017 | 0.0119 ± 0.0043
UCCUCCUACAGCUUGCAAUGUAUUUAGUUA | 0.101 ± 0.015 | 0.00693 ± 0.0023 | 0.0107 ± 0.0042
UCCUCCUACAGCUUGGAUAGUAUUUUGUUA | 0.164 ± 0.028 | 0.00424 ± 0.0026 | 0.00565 ± 0.0022
UCCUGCUACAGCAUGCAUUGUAUUUAGUUA | 0.213 ± 0.02 | 0.00734 ± 0.0026 | 0.0119 ± 0.0032
UCCUGGUAUCAGCUUGCAUAGUAUUUAGUUA | 0.252 ± 0.026 | 0.0221 ± 0.0059 | 0.0704 ± 0.018
UCCUGGAACAGCUUGCAAAGUAUUUAGUAA | 0.158 ± 0.022 | 0.00401 ± 0.0024 | 0.00293 ± 0.0022
UCCUGGUACAGCUUGCAUAGUAUUUAUUUA | 0.166 ± 0.037 | 0.0109 ± 0.0041 | 0.00732 ± 0.0063
UCCUGCUACAGCUUGGAAAGUAUUUAGUUA | 0.138 ± 0.012 | 0.00897 ± 0.0022 | 0.0208 ± 0.0042
UCCUGGUACAGCUUGCAUAGUAUGUUAGUUA | 0.184 ± 0.03 | 0.00462 ± 0.0027 | 0.00488 ± 0.0028
UCCUGGAUCAGCUUGCAUAGUAUAUUAGUUA | 0.273 ± 0.015 | 0.00593 ± 0.0025 | 0.127 ± 0.043
UCCUGGAUCAGGUUGGAUAGUAUUUAGUUA | 0.164 ± 0.013 | 0.0112 ± 0.0027 | 0.00425 ± 0.003
UCCUCCUACAGCUUGCAUAGUAUUUAGUUU [g2:g26:cont:t1U] | 0.35 ± 0.02 | 0.0339 ± 0.0087 | 0.265 ± 0.062
UCCUGCGUACAGCUUGCAUAGUAUUUAGUUA | 0.314 ± 0.021 | 0.0109 ± 0.0033 | 0.0434 ± 0.012
UCCUGGAACUGCUAGCAUAGUAUUUAGUUA | 0.215 ± 0.015 | 0.00611 ± 0.0019 | 0.0171 ± 0.0058
UCCUGGAACUGCUUGCAUAGUAUAUAGUUA | 0.128 ± 0.021 | 0.00491 ± 0.0025 | 0.0584 ± 0.021
UCCUGGUAGAGCUUGCAUUGUAUUUAGUUA | 0.18 ± 0.015 | 0.00645 ± 0.0026 | 0.00786 ± 0.0033
UCCUGGAUCAGCUUGCAUAGUAUUGUAGUUA | 0.176 ± 0.018 | 0.00992 ± 0.0032 | 0.00652 ± 0.0027
UCCUCCUACAGCUUGGUAAGUAUUUAGUUA | 0.185 ± 0.017 | 0.00498 ± 0.0018 | 0.00379 ± 0.0034
UCCUGGAUCACCUUGCAUACUAUUUAGUUA | 0.0453 ± 0.011 | 0.00336 ± 0.0028 | 0.00341 ± 0.0028
UCCUCCUACAGCUUGCAUAGAUUUUAGUUA | 0.0522 ± 0.012 | 0.00358 ± 0.002 | 0.0032 ± 0.002

Sequence | pre-steady-state target cleavage rate [1, 3] | pre-steady-state target cleavage rate [1, 4] | pre-steady-state target cleavage rate [2]
UCCUGGAUGUCCUUGCAUAGUAUUUAGAUA | 0.118 ± 0.018 | 0.00265 ± 0.0023 | 0.00461 ± 0.0029
UCCUGCUAGAGCUUGCAUAGUAUUUUGUUA | 0.172 ± 0.025 | 0.00521 ± 0.0022 | 0.00421 ± 0.0016
UCCUCCACAGCUUGCAUAGUAUUUAGUUA | 0.248 ± 0.014 | 0.00686 ± 0.0018 | 0.0564 ± 0.018
UCCUGGUUCAGCUUGCAUUGUAUUUAGUUA | 0.191 ± 0.023 | 0.0105 ± 0.0029 | 0.0223 ± 0.007
UCCUCCUAGACCUUGCAUAGUAUUUAGUUA | 0.237 ± 0.024 | 0.00751 ± 0.0025 | 0.141 ± 0.041
UCCUCCUACAGCUUGCAUUGUAUUUAGUAA | 0.182 ± 0.02 | 0.00398 ± 0.002 | 0.00648 ± 0.0029
UCCUGCUACAGGAAGCAUAGUAUUUAGUUA | 0.282 ± 0.014 | 0.00969 ± 0.0027 | 0.0127 ± 0.0035
UCCUGGAUGAGACUUGCAUAGUAUUUAGUUA | 0.186 ± 0.021 | 0.00953 ± 0.0028 | 0.00434 ± 0.003
UCCUGGUACAGCAUGCAUUGUAUUUAGUUA | 0.167 ± 0.016 | 0.0119 ± 0.0038 | 0.00628 ± 0.0022
UCCUGGAACGCUUGCAUAGUAUUUAGUUA | 0.239 ± 0.015 | 0.00644 ± 0.0019 | 0.0259 ± 0.0076
UCCUGGAUCAGCUUGCAUAGUAUUUAGUGA | 0.237 ± 0.021 | 0.006 ± 0.0028 | 0.0182 ± 0.0068
UCCUCCUUCAGCUUGCAUAGUAUUUUGUUA | 0.139 ± 0.021 | 0.00287 ± 0.002 | 0.00463 ± 0.0027
UCCUGCUCAGCUUGCAUAGUAUUUAGUUA | 0.278 ± 0.014 | 0.00716 ± 0.0018 | 0.065 ± 0.015
UCCUGGAUGAGCUAGCAUUGUAUUUAGUUA | 0.0518 ± 0.0092 | 0.00446 ± 0.0025 | 0.00519 ± 0.0032
UCCUCCUACAGCUUGCAUAGUAUUAUGUUA | 0.15 ± 0.025 | 0.00329 ± 0.0023 | 0.0049 ± 0.0026
UCCUCCUACGAGCUUGCAUAGUAUUUAGUUA | 0.163 ± 0.018 | 0.00585 ± 0.0022 | 0.0144 ± 0.0051
UCCUCCUUCAGCUUGCUUAGUAUUUAGUUA | 0.286 ± 0.015 | 0.00762 ± 0.002 | 0.0651 ± 0.022
UCCUGGAAGAGCUUGCAUAGUAAUUAGUUA | 0.177 ± 0.015 | 0.00468 ± 0.0028 | 0.00806 ± 0.0027
UCCUGGAACACGUUGCAUAGUAUUUAGUUA | 0.193 ± 0.014 | 0.01 ± 0.0027 | 0.0172 ± 0.0053
UCCUGGAACACCUUGCAAAGUAUUUAGUUA | 0.0999 ± 0.015 | 0.0069 ± 0.0021 | 0.00814 ± 0.0031
UCCUGGAAGAGCUAGCAUAGUAUUUAGUUA | 0.212 ± 0.016 | 0.00677 ± 0.0024 | 0.00727 ± 0.0022
UCCUGGAUGUCGAUGCAUAGUACUUAGUUA | 0.025 ± 0.0066 | 0.0058 ± 0.0019 | 0.00454 ± 0.0029
UCCUGGAAGAGCUUGCAUACUAUUUAGUUA | 0.0778 ± 0.014 | 0.00312 ± 0.0024 | 0.00438 ± 0.0026
UCCUGGAUCAGCUUCGCAUAGUAUUUAGUUA | 0.309 ± 0.02 | 0.00591 ± 0.0024 | 0.0389 ± 0.009
UCCUGGAUCAGCUUGCAUAAUAUUUAGUUA | 0.253 ± 0.031 | 0.00396 ± 0.0026 | 0.0108 ± 0.0031
